{"source": "PubChem BioAssay (NCATS)", "key": {"[1]": {"tested_on": "HaCat", "assay": "Cytotoxic Profiling of Annotated Libraries Using Quantitative High-Throughput Screening (AID 1296008); on max response: on the % scale 0 is the no-effect control and ±100 the full control effect", "conditions": "Five cell lines viability, CellTiter-Glo ATP luminescence, 48-72 h; max response: stronger effect = lower value", "in_short": "(§1)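 Compounds were pin-transferred onto cells and incubated 48 or 72 hr at 37 degree Celsius, 95% humidity. CellTiter-Glo was added, plates sat 10 min at room temperature, then ATP-coupled luminescence was imaged as the viability read-out.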"}, "[2]": {"tested_on": "PC49", "assay": "qHTS profiling for inhibitors of Plasmodium falciparum proliferation (AID 504749)", "conditions": "P. falciparum in erythrocytes, SYBR Green DNA, 72 h; series mostly up to 28.7 µM", "in_short": "(§2)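 P. falciparum-infected erythrocytes (0.3% parasitemia, 2.5% hematocrit final) were exposed to compounds for 72 h at 37 C in 5% CO2, then lysed with SYBR Green buffer overnight at room temperature; parasite DNA fluorescence was normalized to artemisinin and DMSO controls.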"}, "[3]": {"tested_on": "SC27B", "assay": "qHTS profiling for inhibitors of Plasmodium falciparum proliferation (AID 504749)", "conditions": "P. falciparum in erythrocytes, SYBR Green DNA, 72 h; series mostly up to 28.7 µM", "in_short": "as §2"}, "[4]": {"tested_on": "TAB109", "assay": "qHTS profiling for inhibitors of Plasmodium falciparum proliferation (AID 504749)", "conditions": "P. falciparum in erythrocytes, SYBR Green DNA, 72 h; series mostly up to 28.7 µM", "in_short": "as §2"}, "[5]": {"tested_on": "TAB165", "assay": "qHTS profiling for inhibitors of Plasmodium falciparum proliferation (AID 504749)", "conditions": "P. falciparum in erythrocytes, SYBR Green DNA, 72 h; series mostly up to 28.7 µM", "in_short": "as §2"}, "[6]": {"tested_on": "W2", "assay": "qHTS profiling for inhibitors of Plasmodium falciparum proliferation (AID 504749)", "conditions": "P. falciparum in erythrocytes, SYBR Green DNA, 72 h; series mostly up to 28.7 µM", "in_short": "as §2"}, "[7]": {"tested_on": "KB-3-1", "assay": "Cytotoxic Profiling of Annotated Libraries Using Quantitative High-Throughput Screening (AID 1296008)", "conditions": "Five cell lines viability, CellTiter-Glo ATP luminescence, 48-72 h; max response: stronger effect = lower value", "in_short": "as §1"}, "[8]": {"tested_on": "TAB113", "assay": "qHTS profiling for inhibitors of Plasmodium falciparum proliferation (AID 504749)", "conditions": "P. falciparum in erythrocytes, SYBR Green DNA, 72 h; series mostly up to 28.7 µM", "in_short": "as §2"}, "[9]": {"tested_on": "HEK293", "assay": "Cytotoxic Profiling of Annotated Libraries Using Quantitative High-Throughput Screening (AID 1296008)", "conditions": "Five cell lines viability, CellTiter-Glo ATP luminescence, 48-72 h; max response: stronger effect = lower value", "in_short": "as §1"}}, "note": "Where “and” joins values, the source holds several entries; their conditions need not be identical. Identical values can stand only once. Results filed as inconclusive are left out. Calls of active or inactive are those of the source. The call rests on the fitted dose curve; in most records, active means well fitted inhibition curve with a large enough effect; inconclusive means small, poorly fitted or top-dose-only effect; inactive means flat fitted curve, though single readings scatter. Further: nearly all actives have a fitted effect of over 60% in size. Potency means the concentration at half of the fitted maximal effect."}
{"smiles": "Cc1cccc(N(C)C(=S)Oc2ccc3c(c2)CCC3)c1", "values": [{"measurement": "max response", "setting": "[1]", "value": "-7.13% (inactive)"}]}
{"smiles": "CC(NCCC(c1ccccc1)c1ccccc1)c1ccccc1", "note": "(configuration not stated)", "values": [{"measurement": "Potency", "setting": "[2]", "value": "5.01 µM (active)"}, {"measurement": "Potency", "setting": "[3]", "value": "11.2 µM (active)"}, {"measurement": "Potency", "setting": "[4]", "value": "12.6 µM (active)"}, {"measurement": "Potency", "setting": "[5]", "value": "11.2 µM (active)"}, {"measurement": "Potency", "setting": "[6]", "value": "4.26 µM (active)"}, {"measurement": "max response", "setting": "[7]", "value": "-10.5% (inactive)"}]}
{"smiles": "O=C1NC(c2cccc([N+](=O)[O-])c2)=CCN1c1ccccc1O", "values": [{"measurement": "max response", "setting": "[7]", "value": "-1.53% (inactive)"}]}
{"smiles": "CCC[C@H](N[C@@H](C)C(=O)N1[C@H](C(=O)O)C[C@@H]2CCCC[C@@H]21)C(=O)OCC", "values": [{"measurement": "max response", "setting": "[1]", "value": "1.07% (inactive)"}]}
{"smiles": "NCC(=O)O", "values": [{"measurement": "max response", "setting": "[1]", "value": "-52.5% (inactive)"}]}
{"smiles": "O=C(Nc1ccc(Cl)cc1)Nc1ccc(Cl)c(Cl)c1", "values": [{"measurement": "Potency", "setting": "[2]", "value": "2.24 µM (active)"}, {"measurement": "Potency", "setting": "[3]", "value": "2.24 µM (active)"}, {"measurement": "Potency", "setting": "[4]", "value": "3.55 µM (active)"}, {"measurement": "Potency", "setting": "[8]", "value": "2.24 µM (active)"}, {"measurement": "Potency", "setting": "[5]", "value": "1.78 µM (active)"}, {"measurement": "Potency", "setting": "[6]", "value": "3.01 µM (active)"}, {"measurement": "Potency", "setting": "[9]", "value": "7.5 µM (active)"}]}
{"smiles": "CCC(C(=O)OCCN1CCOC(c2ccccc2)C1C)c1ccccc1", "note": "(configuration not stated)", "values": [{"measurement": "outcome", "setting": "[1]", "value": "inactive"}]}
{"smiles": "OC1(c2ccc(Cl)c(C(F)(F)F)c2)CCN(CCCC(c2ccc(F)cc2)c2ccc(F)cc2)CC1", "values": [{"measurement": "Potency", "setting": "[9]", "value": "8.41 µM (active)"}, {"measurement": "Potency", "setting": "[7]", "value": "23.1 µM (active)"}]}
{"smiles": "COc1cccc2c1[C@@H]1CN(CCCCn3c(=O)[nH]c4c(sc5ncc(-c6ccccc6)nc54)c3=O)C[C@@H]1CO2", "values": [{"measurement": "max response", "setting": "[7]", "value": "2.96% (inactive)"}]}
{"smiles": "C[C@H](N)C(=O)N[C@@H](C)C(=O)NC1[C@H]2CN(c3nc4c(cc3F)c(=O)c(C(=O)O)cn4-c3ccc(F)cc3F)C[C@@H]12", "note": "(some centres not stated)", "values": [{"measurement": "max response", "setting": "[1]", "value": "0.555% (inactive)"}]}
{"smiles": "CC(C)(c1ccc(O)cc1)c1ccc(O)cc1", "values": [{"measurement": "max response", "setting": "[1]", "value": "-13.2% (inactive)"}]}
{"smiles": "CCCCCCCCCCCCCCCC[N+](C)(C)Cc1ccccc1", "values": [{"measurement": "Potency", "setting": "[2]", "value": "10 µM (active)"}, {"measurement": "Potency", "setting": "[3]", "value": "1 µM (active)"}, {"measurement": "Potency", "setting": "[4]", "value": "3.98 µM (active)"}, {"measurement": "Potency", "setting": "[8]", "value": "14.1 µM (active)"}, {"measurement": "Potency", "setting": "[5]", "value": "12.6 µM (active)"}, {"measurement": "Potency", "setting": "[6]", "value": "4.26 µM (active)"}, {"measurement": "Potency", "setting": "[9]", "value": "5.31 µM (active)"}]}
{"smiles": "COc1ccc(OC(=O)N(CC(=O)O)Cc2ccc(OCCc3nc(-c4ccccc4)oc3C)cc2)cc1", "values": [{"measurement": "max response", "setting": "[1]", "value": "-6.17% (inactive)"}]}
{"smiles": "CN1CCC(N(Cc2cccs2)c2ccccc2)CC1", "values": [{"measurement": "max response", "setting": "[1]", "value": "-4.44% (inactive)"}, {"measurement": "max response", "setting": "[7]", "value": "-11.3% (inactive)"}]}
{"smiles": "Nc1nc2ccccc2n1Cc1ccc(F)cc1", "values": [{"measurement": "outcome", "setting": "[1]", "value": "inactive"}]}
{"smiles": "CN1CCC(Nc2ncc3ncnc(Nc4ccc(F)c(Cl)c4)c3n2)CC1", "values": [{"measurement": "Potency", "setting": "[4]", "value": "11.2 µM (active)"}, {"measurement": "Potency", "setting": "[5]", "value": "11.2 µM (active)"}, {"measurement": "Potency", "setting": "[6]", "value": "5.36 µM (active)"}, {"measurement": "Potency", "setting": "[1]", "value": "0.237 µM (active)"}, {"measurement": "max response", "setting": "[7]", "value": "-0.0832% (inactive)"}]}
{"smiles": "O=C(OCC(O)CO)c1ccccc1Nc1ccnc2c(C(F)(F)F)cccc12", "note": "(configuration not stated)", "values": [{"measurement": "max response", "setting": "[1]", "value": "-6.27% (inactive)"}]}
{"smiles": "O=C(CCC1CCN(Cc2ccccc2)CC1)c1ccc2c(c1)NCCCC2", "values": [{"measurement": "max response", "setting": "[1]", "value": "2.9% (inactive)"}, {"measurement": "max response", "setting": "[7]", "value": "-12.9% (inactive)"}]}
{"smiles": "OCc1c[nH]c2ccccc12", "values": [{"measurement": "Potency", "setting": "[9]", "value": "21.7 µM (active)"}, {"measurement": "max response", "setting": "[7]", "value": "-7.74% (inactive)"}]}
{"smiles": "COc1c(C)c2c(c(O)c1C/C=C(\\C)CCC(=O)OCCN1CCOCC1)C(=O)OC2", "values": [{"measurement": "max response", "setting": "[1]", "value": "-40.9% (inactive)"}]}
{"smiles": "CN1CCCN(C(c2ccccc2)c2ccc(Cl)cc2)CC1", "note": "(configuration not stated)", "values": [{"measurement": "Potency", "setting": "[2]", "value": "5.01 µM (active)"}, {"measurement": "Potency", "setting": "[5]", "value": "7.94 µM (active)"}, {"measurement": "Potency", "setting": "[6]", "value": "1.2 µM (active)"}, {"measurement": "max response", "setting": "[7]", "value": "0.505% (inactive)"}]}
{"smiles": "CCCC(=O)O[C@]1(C(=O)CC)CC[C@H]2[C@@H]3CCC4=CC(=O)CC[C@]4(C)[C@H]3[C@@H](O)C[C@@]21C", "values": [{"measurement": "max response", "setting": "[1]", "value": "-13.1% (inactive)"}]}
{"smiles": "C[N+](C)(C)CCO", "values": [{"measurement": "max response", "setting": "[7]", "value": "-9.9% (inactive) and -0.543% (inactive)"}]}
{"smiles": "Clc1ccc2c(c1)N=C(N1CCNCC1)c1ccccc1N2", "values": [{"measurement": "max response", "setting": "[1]", "value": "2.45% (inactive)"}]}
